# BoNT-A LC inh2: BoNT A light chain protease inhibition | multiplex microsphere protease substrate cleavage, flow cytometry | actives 0.17% (n = 360,000) | inhibition, % at 10 µM; note: plate controls were buffer without enzyme for full effect and enzyme alone for no effect
# Anthrax LF inh2: inhibitors of Bacillus anthracis lethal factor protease; multiplex microsphere protease cleavage assay, LF; P15917; actives 0.12% (n = 360,000); inhibition, % at 10 µM; note: plate controls were buffer without enzyme for full effect and enzyme alone for no effect
# BH1578 lux ind: quorum light induction in luxS cqsA deficient V. cholerae. V. cholerae BH1578 lux reporter, luminescence, 6 h. activation, % at 18.7 µM. actives 0.16% (n = 350,000); in the data active = activation mostly above about 9.7%, no sharp cut-off; inconclusive = no clear call, values can overlap the other calls; inactive = mostly below about 3.7%
# BoNT-F LC inh: inhibitors of Botulinum neurotoxin F light chain protease; Multiplex microsphere protease cleavage assay, flow cytometry; inhibition, % at 10 µM; actives 0.22% (n = 360,000); in the data active = inhibition above about 35%, passing the limit was not always enough; inconclusive = no clear call, values can overlap the other calls; note: plate controls were buffer without enzyme for full effect and enzyme alone for no effect
# Bead autofluor: flagged as autofluorescent in microsphere protease counterscreen. fluorescence intensity (test concentration not listed). AID 624483. actives 3.1% (n = 360,000). compound autofluorescence counterscreen, microsphere flow cytometry; active compounds read high; in the data active = fluorescence intensity above about 16000; inconclusive = no clear call, values can overlap the other calls
# * hit, by the source's call; i = inactive; ? = inconclusive; . = not tested or not shown. Compounds with a hit are over-represented: about 3.5% of the library has one in this group of screens. Cut-off read from the data, not from the text of the source, unless noted: active = inhibition above about 30%; inconclusive = no clear call, values can overlap the other calls; inactive = below that.
SMILES,BoNT-A LC inh2,Anthrax LF inh2,BH1578 lux ind,BoNT-F LC inh,Bead autofluor
CCCn1c2c(c(O)c(C(=O)Nc3nccs3)c1=O)CCCC2,0,-2,i,5,2826
CCCOc1ccc(N2CC(C(=O)NC3=NCCS3)CC2=O)cc1 (stereo not drawn),-1,-3,0,-2,3407
CCOCC(O)CS(=O)Cc1ccccc1 (stereo not drawn),-6,-4,i,-8,24995*
CN(CC(=O)Nc1ccccc1Cl)C(=O)COC(=O)c1ccccc1[N+](=O)[O-],1,-1,-1,-4,5069
Cc1cc(C)c(C#N)c(OCC(=O)c2ccc(Br)cc2)n1,?,1,-2,0,23283*
CN(C)S(=O)(=O)c1cccc(-c2cn3ccccc3n2)c1,-1,-6,i,-18,2379
O=C(CCCn1c(SCC(=O)NCC2CCCO2)nc2ccccc2c1=O)NCc1ccccc1 (stereo not drawn),0,-6,i,3,22190*
Cc1ccc(-c2ccc(CCC(=O)O)n2CC2CCCO2)cc1 (stereo not drawn),?,1,3,-4,22736*
Cc1cccc(NC(=O)COc2ccc3oc4c(c3c2)CCCC4)n1,-2,-4,0,-1,23564*
Cc1ccc(Nc2c([N+](=O)[O-])c(=O)n(C)c3ccccc23)cc1C,6,2,0,3,21534*
Cc1cc(C)n2nc(C(=O)Nc3ccc4c(c3)OCO4)cc2n1,2,-5,0,0,22219*
CCCN(CCC)C(C(=O)Nc1cccc(OC)c1)c1ccccc1 (stereo not drawn),2,-4,-27,3,22137*
COc1ccccc1NC(=O)/C=C\c1ccco1,-1,-8,i,4,3971
Cc1ccc(C(=O)CSc2nnc(-c3ccccc3)n2-c2ccccc2)o1,?,0,i,1,20254*
O=C(NC(CCl)c1ccccc1)c1ccc(Cl)cc1 (stereo not drawn),-1,-2,0,-10,2075
COc1cccc(-c2cc(C(=O)Nc3ccc(OC)c(OC)c3)no2)c1,1,-1,i,1,19835*
COC(=O)CCN1CCC2CC1c1cc(Cl)ccc12 (stereo not drawn),-1,-12,i,-10,3617
CN1C(=O)CC(C(=O)Nc2ccccc2F)SC1=Nc1ccc2c(c1)OCO2 (stereo not drawn),-1,-4,0,-1,3883
O=C(/C=C/c1ccc(Cl)cc1)NCCSc1ccccc1,?,-4,-1,2,19211*
CC1(C)CC(NC(=O)C23CCC(C)(C(=O)C2=O)C3(C)C)CC(C)(C)N1 (stereo not drawn),0,5,0,-3,4471
CCOC(=O)c1c(N)nn(C(=O)C(C)C)c1-c1ccc(OC)cc1,0,-2,0,1,16326*
COc1ccc(CN(C(=O)Cc2c[nH]c3ccccc23)C(C(=O)NC2CCCCC2)c2ccc(C)o2)cc1 (stereo not drawn),-6,-6,-6,-9,27158*
Cn1c(=O)cc(OCC(=O)N2CCN(c3cccc(C(F)(F)F)c3)CC2)c2ccccc21,2,-5,i,1,20645*
CCOc1ccccc1C(=O)N1CCN(c2cccc(Cl)c2)CC1,1,-1,3,-2,20455*
COc1ccccc1N1CCN(Cc2ccc(Br)s2)CC1,0,-3,i,1,20319*
SMILES,BoNT-A LC inh2,Anthrax LF inh2,BH1578 lux ind,BoNT-F LC inh,Bead autofluor
CCOC(=O)c1c(C)c(C(=O)NCCOC)c(C)n1CC,1,-2,0,-1,23521*
CN(C)c1ccc(-c2sc(Nc3ccccc3)n[n+]2-c2ccc(F)cc2)cc1,8,26,0,10,10058
CCCOc1ccc(NCC(=O)Nc2ccc(C)cc2C)cc1,-186,?,0,i,?
O=C(Nc1nnc([C@H]2C[C@H](O)[C@@H](CO)O2)s1)NC1CCCCC1,0,-2,0,-5,3772
CC1SCCN1S(=O)(=O)c1ccc2ccccc2c1 (stereo not drawn),2,-3,i,11,4501
CCCCn1ccnc1C(=O)c1cccc(S(=O)(=O)N2CC(C)CC(C)C2)c1 (stereo not drawn),0,-8,i,-4,16271*
O=C(Cn1cc(S(=O)(=O)Cc2cccc(F)c2)c2ccccc21)N1CCOCC1,2,?,0,7,?
CCCNC(=S)Nc1ccc2nc(-c3ccccn3)c(-c3ccccn3)nc2c1,?,8,i,-1,21151*
O=C(Nc1nc2ccc(S(=O)(=O)N3CCCCC3)cc2s1)c1cccnc1,6,-7,-1,6,21943*
CSc1nc(N2CCOCC2)c2c(c1C#N)CC(C)(C)OC2,0,-2,-1,-4,2739
O=C(COC(=O)/C=C/c1ccc(F)cc1)Nc1ccc(S(=O)(=O)N2CCOCC2)cc1,2,-7,i,4,7820
Cc1ccc(NC(=O)C2CCCN(S(=O)(=O)c3cccnc3)C2)c(C)c1 (stereo not drawn),1,1,-5,12,5833
CCOC(=O)Nc1ccc(Oc2ccccc2)cc1,-3,-2,-4,-4,24151*
Nc1cc(=O)[nH]c(SCC(=O)N2CCCc3ccccc32)n1,-2,-2,2,-8,16983*
Cc1cccc(CN(C)C)c1OC(=O)N(C)C,?,-2,-3,6,20578*
Cc1ccc(CNC(=O)c2ccccc2N)cc1,1,0,i,1,19203*
CCOc1ccc(NC(=S)N(C)C)cc1,-1,-3,i,-1,4091
CC1Cc2ccccc2N1C(=O)c1cnc2ccccn2c1=O (stereo not drawn),-2,-2,0,-5,23725*
N/C(=N\OC(=O)c1ccccc1Cl)c1ccccc1,?,-2,i,0,22870*
COc1ccccc1NS(=O)(=O)c1ccc2c(c1)OCCO2,1,-3,i,1,5652
COc1ccc(/C(O)=C/Sc2nnc(Cc3ccccc3)o2)cc1,-2,-6,i,-4,24165*
C=CCSc1ncccc1C(=O)NCc1ccc(C)cc1,2,-2,0,0,19941*
